The values that follow come from PubChem BioAssay (Tox21).

Inconclusive results are not listed. A call without a number means that no potency is given here. Active and inactive are the calls of the source. Unless noted, the call rests on the fitted dose curve.

The target of the first experiment is Nuclear receptor subfamily 1 group I member 2 (Homo sapiens) (UniProt O75469). The experiment in a line: Human pregnane X receptor (PXR) activation by small molecules, qHTS assay (AID 1346985; active means well fitted activation curve with a large enough effect in the repeat runs; further: nearly all actives have a fitted effect of over 40% in size). The settings on record: DPX-2 HepG2 CYP3A4-luciferase, 24 h; series mostly up to 38.3 µM; activation: at the top concentration. A digest of the protocol: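 DPX-2 cells (HepG2 co-transfected with a PXR response element and a CYP3A4-promoter luciferase construct) were seeded at 2,000 per well, rested 5 hr at 37C, then exposed to DMSO-dissolved compounds for 24 hr. Activation was read as luciferase luminescence.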
For `C[C@]12CCC(=O)C=C1CC[C@@H]1[C@@H]2CC[C@]2(C)C(=O)CC[C@@H]12`, the “activation” value was 27.2% (inactive).
As for `O=C(O)C(Cl)Cl`, the “activation” value is -1.17% (inactive).
As for `CCCCCCCCCCCCOS(=O)(=O)O`, the “activation” value was 13.3% (inactive).
Same read-out and setting: with `COP(=O)(OC)OC=C(Cl)Cl` the figure was 25.6% (inactive); with `OCCOc1ccccc1`, -2.8% (inactive).

For the next experiment, the target named is Acetylcholinesterase (Homo sapiens) (UniProt P22303). Nature of the experiment: Acetylcholinesterase (AChE) small molecule antagonists: colormetric cell-based qHTS assay (AID 1347395). Further: nearly all actives have a fitted effect of over 30% in size. The settings on record: SH-SY5Y cells AChE activity, colorimetric (Ellman); series mostly up to 115 µM; activity, negative = inhibition: at the top concentration. The gist of the method: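 Quantitative HTS in attached SH-SY5Y cells: 30 min compound exposure, then 90 min with acetylthiocholine and DTNB at 37 C; colour from thiocholine reports AChE activity.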
Acetylcholinesterase (Homo sapiens), sequence (P22303 whole entry, looked up): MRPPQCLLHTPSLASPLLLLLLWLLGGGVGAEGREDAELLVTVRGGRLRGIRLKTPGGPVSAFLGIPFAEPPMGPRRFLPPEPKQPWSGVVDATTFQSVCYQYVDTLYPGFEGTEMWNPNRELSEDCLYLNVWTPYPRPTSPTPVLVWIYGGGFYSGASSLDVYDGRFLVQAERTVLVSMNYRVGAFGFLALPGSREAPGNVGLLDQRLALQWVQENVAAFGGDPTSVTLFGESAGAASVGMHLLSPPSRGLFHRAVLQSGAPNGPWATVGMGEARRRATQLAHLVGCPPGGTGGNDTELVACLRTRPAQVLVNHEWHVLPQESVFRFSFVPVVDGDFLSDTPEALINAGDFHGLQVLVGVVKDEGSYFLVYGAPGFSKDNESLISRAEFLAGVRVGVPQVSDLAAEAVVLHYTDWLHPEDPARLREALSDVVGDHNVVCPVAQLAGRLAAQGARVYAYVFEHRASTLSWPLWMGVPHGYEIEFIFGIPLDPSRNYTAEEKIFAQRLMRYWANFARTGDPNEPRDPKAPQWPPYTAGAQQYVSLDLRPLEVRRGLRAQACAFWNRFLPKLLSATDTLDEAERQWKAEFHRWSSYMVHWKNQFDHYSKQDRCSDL
Consider `C[N+](C)(C)Cc1ccccc1`, for which the Potency result was “inactive”.
The same measure, in the same setting: the entry for `C[C@]12CCC(=O)C=C1CC[C@@H]1[C@@H]2CC[C@]2(C)C(=O)CC[C@@H]12` is “inactive”; for `O=c1nc(O)n(Cl)c(=O)n1Cl` it is “inactive”.
Turning to `O=C(O)c1nc(Cl)ccc1Cl`, the Potency result was “inactive”.
As for `CCCCCCCCCCCC(=O)O`, the Potency result was “inactive”.
`O=C(O)C(Cl)Cl`: the Potency result is “inactive”.
On the same count and under the same terms, with `CCCCCCCCCCCCOS(=O)(=O)O` the entry was “inactive”.
As to `O=C(O)COc1ccc(Cl)cc1Cl`, the Potency entry is “inactive”.
As for `COCC(=O)N(c1c(C)cccc1C)C(C)C(=O)OC` (stereo not given), the Potency entry is “inactive”.
On the same count and under the same terms, with `Nc1ccc(-c2ccc(N)cc2)cc1` the entry was “inactive”.
On the same count and under the same terms, with `OCCOc1ccccc1` the entry was “inactive”.
For `CCn1cc[n+](C)c1C`, the Potency entry is “inactive”.
Still for that read-out and setting: the entry for `O=[N+]([O-])c1ccccc1O` is “inactive”; for `CNC` it is “inactive”; for `Cc1cc(-c2ccc(N)c(C)c2)ccc1N` it is “inactive”.
